CaV13 ICDI inh: Disruptors of the CACNA1D IQ motif to Ca2+-dependent inactivation inhibitor domain association, primary screening, Förster resonance energy transfer in intact living …; HEK cells, CFP/YFP FRET ICDI-IQ, plate reader, 10 min; percent FRET-ratio fall versus neutral wells; 340,000 compounds, 0.098% hits; inhibition, % at 12.3 µM; AID 743397;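 active = mean replicate inhibition of at least 30% and at least 1% of replicates passing that level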
VLA-4 inh: inhibition in a human VLA-4 binding assay. P13612. VLA-4 expressing cells, ligand binding flow cytometry. inhibition, % (about 7 µM as worked out from the volumes in the protocol). 330,000 compounds, 0.2% hits; in the data active = inhibition above about 50%
Target sequence (P13612 whole entry, looked up): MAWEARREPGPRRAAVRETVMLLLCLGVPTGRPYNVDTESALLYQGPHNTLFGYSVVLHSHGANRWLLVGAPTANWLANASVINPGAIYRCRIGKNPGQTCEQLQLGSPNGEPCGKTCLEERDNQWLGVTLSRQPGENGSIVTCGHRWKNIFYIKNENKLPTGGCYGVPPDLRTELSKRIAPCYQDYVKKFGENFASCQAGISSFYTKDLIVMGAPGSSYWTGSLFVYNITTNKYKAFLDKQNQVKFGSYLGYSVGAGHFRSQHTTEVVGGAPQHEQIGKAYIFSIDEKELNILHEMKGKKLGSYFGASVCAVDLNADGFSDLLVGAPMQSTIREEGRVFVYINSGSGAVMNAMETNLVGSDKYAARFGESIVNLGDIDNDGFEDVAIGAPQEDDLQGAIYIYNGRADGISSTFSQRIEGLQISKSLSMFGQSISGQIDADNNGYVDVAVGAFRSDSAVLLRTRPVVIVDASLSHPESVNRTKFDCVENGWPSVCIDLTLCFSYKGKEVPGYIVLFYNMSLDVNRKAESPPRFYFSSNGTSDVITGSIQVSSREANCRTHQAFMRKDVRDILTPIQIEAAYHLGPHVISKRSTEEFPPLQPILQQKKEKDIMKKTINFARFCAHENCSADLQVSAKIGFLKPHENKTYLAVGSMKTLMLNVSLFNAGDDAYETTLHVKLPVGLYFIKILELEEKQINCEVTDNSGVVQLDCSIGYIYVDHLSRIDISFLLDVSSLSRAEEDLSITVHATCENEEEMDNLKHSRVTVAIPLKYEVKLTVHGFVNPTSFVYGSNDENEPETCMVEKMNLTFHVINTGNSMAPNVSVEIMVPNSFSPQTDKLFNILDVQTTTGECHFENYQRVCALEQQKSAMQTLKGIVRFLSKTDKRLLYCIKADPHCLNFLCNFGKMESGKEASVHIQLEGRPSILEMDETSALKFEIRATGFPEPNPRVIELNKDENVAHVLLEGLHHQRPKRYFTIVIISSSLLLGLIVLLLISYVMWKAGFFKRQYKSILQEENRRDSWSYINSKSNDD
ABCB6 inh 2: blocks the human ABCB6 transporter | 360,000 compounds, 0.19% hits | fluorescence ratio to DMSO, % at 10 µM | Q9NP58 | K562-ABCB6 porphyrin accumulation, flow cytometry, 1 h; active compounds read low;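 active = fluorescence ratio to DMSO below 75%, the collection mean minus 3 SD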;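 note: signal is porphyrin accumulated inside mitochondria; lower ratio means ABCB6 inhibition with less porphyrin fluorescence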
Exocytosis inh: lytic granule exocytosis inhibition; 360,000 compounds, 0.66% hits; TALL-104 LAMP-1 surface exposure, flow cytometry; cells stimulated with thapsigargin and PMA; inhibition, % at 10 µM;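 active = inhibition above about 55%, limit read from the data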
Large screens that a line does not name were inactive; ! = a repeat was not active. Most compounds without a hit are left out; they make up all but 1.1% or so of the library.

COC1=C(C)C(=O)C2=C(C1=O)C1C3CC4=C(C(=O)C(OC)=C(C)C4=O)C(CNC(=O)C(C)=O)N3C(C#N)C(C2)N1C (stereo not given)	Exocytosis inh 74.5 (no result: VLA-4 inh)
Cc1cc(N2CCN(C)CC2)nc2ccc(NC(=S)N3CCCCC3)cc12	none (no result: VLA-4 inh)
Cc1ccc2c(c1)c1c3n2CCN(C(=O)CN2CCN(C)CC2)C3CCC1 (stereo not given)	none
FC(F)(F)c1ccccc1NC(=S)Nc1cccc(Cl)c1	none
O=C(Nc1ccc(F)c(Cl)c1)c1cc(C2CCCN(S(=O)(=O)c3cccc4cccnc34)C2)on1 (stereo not given)	none (no result: VLA-4 inh)
CCc1cc2c(nc1CC)CCCN2Cc1ccc(Br)cc1	none (no result: VLA-4 inh, ABCB6 inh 2, Exocytosis inh)
CC(=O)Nc1cccc(-c2ccnc3c2CC(C(=O)Nc2cccc(NS(C)(=O)=O)c2)O3)c1 (stereo not given)	none (no result: VLA-4 inh)
O=C(OCc1ccc(Br)cc1)c1cnc(Cl)c(Cl)c1	Exocytosis inh 61
O=C(NC1CC1)C1=C[C@H](c2coc3ccccc3c2=O)C[C@H](OCc2ccc(CO)cc2)O1	none (no result: VLA-4 inh)
CCN(C(=S)Nc1cc(S(=O)(=O)N2CCOCC2)ccc1Cl)c1cccc2ccccc12	Exocytosis inh 61
COc1ccc(/C=C2\SC(=S)N(CCCC(=O)N3CCN(C)CC3)C2=O)cc1	Exocytosis inh 62.7
CCc1ccc(/C=C2\SC(=S)N(CCCC(=O)N3CCN(C)CC3)C2=O)cc1	Exocytosis inh 72.0 (no result: VLA-4 inh)
Cc1cc(N2CCN(C)CC2)nc2ccc(NC(=S)NCCCN3CCc4ccccc4C3)cc12	Exocytosis inh 59
COc1ccc(N(CC(=O)Nc2cccc(N(C)S(C)(=O)=O)c2)S(=O)(=O)c2ccccc2)cc1Cl	none
CCC(=O)Nc1sc2c(c1C(N)=O)CCN(Cc1ccccc1)C2	CaV13 ICDI inh 48
COc1ccc(N=C2S/C(=C\c3ccc(Cl)c([N+](=O)[O-])c3)C(=O)N2CCN(C)C)cc1	Exocytosis inh 73
Cc1cccn2c(=O)c3cc(C(=O)NCc4ccco4)c(=N)n(CCc4ccccc4)c3nc12	CaV13 ICDI inh 38.9 (no result: VLA-4 inh)
CCC(=O)N1CCC1(C)C(=O)Nc1ccc2nc(C)ccc2c1 (stereo not given)	none (no result: VLA-4 inh)
CCc1ccc2nc(N(CCN(C)C)C(=O)/C=C/c3cccs3)sc2c1	Exocytosis inh 67.2 (no result: CaV13 ICDI inh)
C[C@@H]1ON(C)[C@H]2C[C@H]3c4[nH]c5cccc(Br)c5c4CCN3C(=O)[C@@H]12	none (no result: VLA-4 inh, ABCB6 inh 2, Exocytosis inh)
CN(C)C(=O)CCC(=O)N(C)CC1CCCN(CCc2ccc(F)cc2)C1 (stereo not given)	none
C=C(C(=O)Oc1ccccc1C(C)(C)C)c1ccccc1	VLA-4 inh 55 (no result: CaV13 ICDI inh, ABCB6 inh 2, Exocytosis inh)
COc1cc(Cl)c(C)cc1NC(=O)CN1C(=O)C2CCCCC2C1=O (stereo not given)	none
CCCCCCSc1cc(-c2nc3cc(C)ccn3c2NCCCC)ccc1OC	CaV13 ICDI inh 78!
Nc1ccn([C@@H]2O[C@H](C(=O)N(CCC3=CCCCC3)CC3CC3)[C@@H](O)[C@H]2O)c(=O)n1	none (no result: VLA-4 inh)
Cc1ccc(-c2nc(=S)c3c(n2Cc2ccco2)CC(C)(C)OC3)cc1	Exocytosis inh 61 (no result: CaV13 ICDI inh)
CO/N=C/c1ccc(N2CCOCC2)c([N+](=O)[O-])c1	none
O=S1(=O)CCC(NC(=S)Nc2ccc(Cl)cc2)C1 (stereo not given)	ABCB6 inh 2 73
O=C(N/N=C\c1c(O)ccc2ccccc12)c1cncc(Br)c1	Exocytosis inh 80
Cc1cc(C)c(S(=O)(=O)NCC23C=CC(O2)C2C(=O)N(c4ccccc4)C(=O)C23)c(C)c1 (stereo not given)	Exocytosis inh 77
COC(=O)c1ccc(N2CCN(c3ccccc3)CC2)c(NC(=O)C2CC2)c1	none
COc1ccc(C(=O)Nc2ccc(-c3ccc(C)o3)cc2)cc1S(=O)(=O)N1CCOCC1	Exocytosis inh 72.4
COc1ccc(/C=C2/SC(=S)N(CCCC(=O)Nc3cccc(O)c3)C2=O)cc1	Exocytosis inh 96.9
COc1ccc(NC(=O)c2cc3ccc(O)cc3o/c2=N\O)cc1	Exocytosis inh 66
CCN(CC)CCN1C(=O)/C(=C\c2ccc(Cl)c([N+](=O)[O-])c2)SC1=Nc1ccc(OC)cc1	Exocytosis inh 93
CN1C(=O)S/C(=C\c2ccccc2OCc2ccc(C(=O)O)cc2)C1=O	none
OC(c1ccccc1)(c1ccccc1)C1CCN(CCCOc2ccc(-c3ccncc3)cc2)CC1	none (no result: VLA-4 inh, ABCB6 inh 2, Exocytosis inh)
CC1(C)CC(=O)C(C2C3=C(CC(C)(C)CC3=O)Oc3ccccc32)C(=O)C1 (stereo not given)	none
N#CC1=C(N)OC2=C(C(=O)CCC2)C1c1cc2c(cc1Br)OCO2 (stereo not given)	CaV13 ICDI inh 60
COc1ccc(C2CC(=O)C(c3ccccc3C)=CN2Cc2ccccc2)cc1 (stereo not given)	none (no result: VLA-4 inh, ABCB6 inh 2, Exocytosis inh)
CCCCc1c(-c2ccccc2OC)ncn1Cc1ccc(Br)cc1	none (no result: VLA-4 inh, ABCB6 inh 2, Exocytosis inh)
CC(=O)Nc1ccc(NC(=O)C2CCN(C(=O)C3CC(=O)N(c4ccc(C)cc4)C3)CC2)cc1 (stereo not given)	none
CC1(c2ccc(OC(F)F)cc2)NC(=O)N(CC(=O)Nc2ccc(Cl)cc2F)C1=O (stereo not given)	none
Cc1ccc2nc(N(CCN(C)C)C(=O)/C=C/c3cccs3)sc2c1	Exocytosis inh 55.9
Cc1oc2c(c1C(=O)c1ccccc1)C(=O)C(=O)c1ccccc1-2	Exocytosis inh 102.3
Oc1c(C=C2N=c3ccccc3=N2)sc(=S)n1-c1ccc2ccccc2c1	Exocytosis inh 59
CCNc1ccc(Br)cc(C(=O)/C=C/c2c(Cl)cccc2Cl)c1=O	Exocytosis inh 77.5 (no result: CaV13 ICDI inh)
CCN=C1NC(c2ccccc2C(F)(F)F)C(C(=O)OC)=C(C)N1Cc1ccc(C(F)(F)F)cc1 (stereo not given)	none (no result: VLA-4 inh, ABCB6 inh 2, Exocytosis inh)
CS(=O)(=O)Nc1cccc(-c2ccc3nncn3c2)c1	none (no result: VLA-4 inh)
O=C1NC(=S)S/C1=C/c1ccc(OC(=O)c2ccco2)cc1	Exocytosis inh 79
O=[N+]([O-])c1cccc(OCCCN2CCC(Cc3ccccc3)CC2)c1	Exocytosis inh 86
CCc1nc2ccc(C(=O)NCCc3c[nH]c4ccccc34)cn2c1N(C=O)CCC(C)C	CaV13 ICDI inh 38 (no result: VLA-4 inh)
COc1ccccc1C(=O)c1cc2ccc(O)cc2oc1=O	CaV13 ICDI inh 144.4
Cc1cc(-c2ccccc2)nc2cc(C(N)=O)nn12	ABCB6 inh 2 6.0 (no result: CaV13 ICDI inh)
Fc1ccc(N/N=C/c2ccc(N3CCOCC3)cc2)c(F)c1	none
CC(C)(C)OC(=O)NCc1ccc(NC(=O)c2nc[nH]c2C(=O)NCCNC(=O)c2[nH]cnc2C(=O)Nc2ccc(CNC(=O)OC(C)(C)C)cc2)cc1	Exocytosis inh 62.4 (no result: CaV13 ICDI inh)
S=C1NC2(CCCCCC2)NN1c1ccccc1	none (no result: VLA-4 inh, ABCB6 inh 2, Exocytosis inh)
CC(=O)N1CCN(c2ccc(N3CCN(Cc4ccccc4)[C@@H](C)C3)c(C)c2)[C@@H](C)C1	none (no result: VLA-4 inh, ABCB6 inh 2, Exocytosis inh)
Cc1ccccc1NC(=S)NCc1ccc2c(c1)cc(C)n2C	none
Cc1cc(-n2c(=O)c(C#N)cc3c(=O)n4cccc(C)c4nc32)no1	CaV13 ICDI inh 43
Cc1[nH]nc2c1C(c1ccc(F)cc1)N(c1ccccc1)C2=O (stereo not given)	none (no result: VLA-4 inh, ABCB6 inh 2, Exocytosis inh)
CCOc1ccccc1C(=O)NC(C)CCc1ccccc1 (stereo not given)	none

Assay outcomes: PubChem, several laboratories
